# From PubChem BioAssay (NCATS)
# Inconclusive results are not listed. Calls of active or inactive are those of the source. The call rests on the fitted dose curve; in most records, active means well fitted curve in the direction sought with a large enough effect; inconclusive means small, poorly fitted or top-dose-only effect, or another doubt; inactive means no such curve, though single readings can be large; an effect the other way counts as inactive or inconclusive.
# Key:
# [1] = qHTS of pediatric cancer cell lines to identify multiple opportunities for drug repurposing: Primary screen for TC32 cells (AID 1347089); further: nearly all actives have a fitted effect of over 60% in size
# Outline: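 Measured quantity: luminescence from CellTiter-Glo, reflecting metabolically active TC32 cells following 48 h of compound. Curves came straight from multi-point titrations, with 8 or 11 points in primary and 11 in confirmatory screening.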
# [2] = qHTS of pediatric cancer cell lines to identify multiple opportunities for drug repurposing: Primary screen for DAOY cells (AID 1347090); further: nearly all actives have a fitted effect of over 55% in size
# Outline: (§1)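 Viability measured as metabolically active cells via CellTiter-Glo luminescence following 48 hours of compound exposure, 11-point dilutions in confirmatory testing. 500-1,000 cells/well plated 5 hours before dosing; controls were DMSO and 2.3 µM bortezomib.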
# [3] = qHTS of pediatric cancer cell lines to identify multiple opportunities for drug repurposing: Primary screen for SJ-GBM2 cells (AID 1347091)
# Outline: as §1
# [4] = qHTS of pediatric cancer cell lines to identify multiple opportunities for drug repurposing: Primary screen for A673 cells (AID 1347092); further: nearly all actives have a fitted effect of over 45% in size
# Outline: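 Cells are plated, rested 5 h, dosed by pintool, incubated 48 h, then lysed with CellTiter-Glo and read by luminescence. DMSO is the neutral control; bortezomib at 2.3 uM final is the positive control.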
# [5] = qHTS of pediatric cancer cell lines to identify multiple opportunities for drug repurposing: Primary screen for SK-N-MC cells (AID 1347093)
# Outline: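 Metabolically active cells were quantified by ATP-dependent luminescence (CellTiter-Glo, 15 min at room temperature) following 48 h treatment. Cells had been plated at 500-1,000 per well and settled for 5 h beforehand.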
# [6] = qHTS of pediatric cancer cell lines to identify multiple opportunities for drug repurposing: Primary screen for BT-37 cells (AID 1347094)
# Outline: (§2)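 Readout: CellTiter-Glo luminescence, 48 h treatment. Controls DMSO (neutral) and bortezomib 2.3 µM final (positive). Potency and efficacy taken from primary-screen concentration-response curves.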
# [7] = qHTS of pediatric cancer cell lines to identify multiple opportunities for drug repurposing: Primary screen for NB-EBc1 cells (AID 1347095)
# Outline: as §2
# [8] = qHTS of pediatric cancer cell lines to identify multiple opportunities for drug repurposing: Primary screen for U-2 OS cells (AID 1347096); further: nearly all actives have a fitted effect of over 50% in size
# Outline: (§3)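 Viability after 48 h compound treatment at 37C, 500-1,000 cells/well, read as ATP luminescence with CellTiter-Glo. Primary screens used 11-point (MIPE, 0.78 nM-46 µM) or 8-point (NPC, 0.59 nM-46 µM) final concentrations; follow-up screens used 11-point dilutions.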
# [9] = qHTS of pediatric cancer cell lines to identify multiple opportunities for drug repurposing: Primary screen for SK-N-SH cells (AID 1347098); further: nearly all actives have a fitted effect of over 65% in size
# Outline: (§4)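 Cells (500-1,000/well) rested 5 h, then received compounds for 48 h; metabolically active cells were measured by CellTiter-Glo luminescence. Final concentrations spanned up to 46 µM (MIPE, 11-point) or 0.59 nM-46 µM (NPC, 8-point) in primary screens, 11-point in follow-ups.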
# [10] = qHTS of pediatric cancer cell lines to identify multiple opportunities for drug repurposing: Primary screen for NB1643 cells (AID 1347099); further: nearly all actives have a fitted effect of over 50% in size
# Outline: as §2
# [11] = qHTS of pediatric cancer cell lines to identify multiple opportunities for drug repurposing: Primary screen for LAN-5 cells (AID 1347100)
# Outline: as §3
# [12] = qHTS of pediatric cancer cell lines to identify multiple opportunities for drug repurposing: Primary screen for BT-12 cells (AID 1347101); further: nearly all actives have a fitted effect of over 25% in size
# Outline: as §4
# [13] = qHTS of pediatric cancer cell lines to identify multiple opportunities for drug repurposing: Primary screen for Rh18 cells (AID 1347102); further: nearly all actives have a fitted effect of over 65% in size
# Outline: as §3
# [14] = qHTS of pediatric cancer cell lines to identify multiple opportunities for drug repurposing: Primary screen for OHS-50 cells (AID 1347103); further: nearly all actives have a fitted effect of over 40% in size
# Outline: as §4
# [15] = qHTS of pediatric cancer cell lines to identify multiple opportunities for drug repurposing: Primary screen for RD cells (AID 1347104); further: nearly all actives have a fitted effect of over 55% in size
# Outline: as §2
# [16] = qHTS of pediatric cancer cell lines to identify multiple opportunities for drug repurposing: Primary screen for MG 63 (6-TG R) cells (AID 1347105); further: nearly all actives have a fitted effect of over 50% in size
# Outline: as §2
# [17] = qHTS of pediatric cancer cell lines to identify multiple opportunities for drug repurposing: Primary screen for control Hh wild type fibroblast cells (AID 1347106); further: nearly all actives have a fitted effect of over 55% in size
# Outline: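 Cells (500-1,000/well) in growth media were settled 5 h at 37 degrees C, then given compounds for 48 h. Viability was read as CellTiter-Glo luminescence. Primary runs used MIPE at 11 points (0.78 nM-46 µM) and NPC at 8 points (0.59 nM-46 µM); follow-ups used 11 points.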
# [18] = qHTS of pediatric cancer cell lines to identify multiple opportunities for drug repurposing: Primary screen for Saos-2 cells (AID 1347097); further: nearly all actives have a fitted effect of over 40% in size
# Outline: as §2
# Potency means the concentration at half of the fitted maximal effect.
SMILES,Potency [1],Potency [2],Potency [3],Potency [4],Potency [5],Potency [6],Potency [7],Potency [8],Potency [9],Potency [10],Potency [11],Potency [12],Potency [13],Potency [14],Potency [15],Potency [16],Potency [17],Potency [18]
CC1=C(CO)C(=O)O[C@@H]([C@@H](C)[C@H]2CC[C@H]3[C@@H]4C[C@H]5O[C@]56[C@@H](O)C=CC(=O)[C@]6(C)[C@@H]4CC[C@]23C)C1,2340 nM (active),743 nM (active),372 nM (active),372 nM (active),132 nM (active),2170 nM (active),469 nM (active),inactive,3410 nM (active),132 nM (active),187 nM (active),769 nM (active),2640 nM (active),4850 nM (active),418 nM (active),743 nM (active),inactive,–
CN1CC[C@@H](c2c(O)cc(O)c3c(=O)cc(-c4ccccc4Cl)oc23)[C@@H](O)C1,466 nM (active),187 nM (active),52.6 nM (active),93.5 nM (active),118 nM (active),109 nM (active),74.3 nM (active),296 nM (active),76.4 nM (active),–,–,122 nM (active),–,122 nM (active),–,148 nM (active),–,148 nM (active)
C=C1C(=CC=C2CCC[C@]3(C)[C@@H]([C@H](C)C=C[C@H](C)C(C)C)CC[C@@H]23)C[C@@H](O)C[C@@H]1O,11700 nM (active),1870 nM (active),743 nM (active),469 nM (active),469 nM (active),968 nM (active),526 nM (active),3720 nM (active),1920 nM (active),935 nM (active),469 nM (active),2170 nM (active),–,685 nM (active),1660 nM (active),5900 nM (active),inactive,2960 nM (active)
COc1cccc(Nc2c(C(N)=O)cnc3c(C)cc(S(=O)(=O)c4cccc(C(=O)N(C)C)c4)cc23)c1,inactive,inactive,inactive,inactive,6450 nM (active),inactive,inactive,inactive,–,–,–,–,inactive,10600 nM (active),inactive,inactive,inactive,inactive
C=CC(=O)Nc1cc2c(Nc3ccc(F)c(Cl)c3)ncnc2cc1OCCCN1CCOCC1,inactive,18700 nM (active),16800 nM (active),4690 nM (active),2350 nM (active),6850 nM (active),18700 nM (active),7430 nM (active),2730 nM (active),23500 nM (active),6620 nM (active),21700 nM (active),8330 nM (active),7690 nM (active),18700 nM (active),23500 nM (active),–,5900 nM (active)
Cc1ccc(-c2ncn(-c3ccc(Nc4nccc(-c5cccc(N6CCOCC6)c5)n4)cc3)n2)cn1,330 nM (active),187 nM (active),105 nM (active),93.5 nM (active),66.2 nM (active),122 nM (active),209 nM (active),235 nM (active),383 nM (active),52.6 nM (active),66.2 nM (active),122 nM (active),52.6 nM (active),217 nM (active),105 nM (active),93.5 nM (active),166 nM (active),93.5 nM (active)
COc1ccc(C=Cc2cc(OC)c(OC)c(OC)c2)cc1O,0.4 nM (active),1 nM (active),1 nM (active),1 nM (active),1 nM (active),13.7 nM (active),1 nM (active),inactive,–,–,1 nM (active),–,–,1 nM (active),inactive,inactive,–,935 nM (active)
Nc1ncnc2c1c(-c1cnc3[nH]ccc3c1)nn2C1CCCC1,5870 nM (active),3720 nM (active),132 nM (active),1870 nM (active),66.2 nM (active),1720 nM (active),469 nM (active),2350 nM (active),2150 nM (active),5900 nM (active),1050 nM (active),1370 nM (active),526 nM (active),68.5 nM (active),1870 nM (active),118 nM (active),1320 nM (active),935 nM (active)
Nc1ccn([C@@H]2O[C@H](CO)[C@H](O)C2(F)F)c(=O)n1,117 nM (active),1870 nM (active),235 nM (active),18.7 nM (active),1320 nM (active),30.6 nM (active),935 nM (active),inactive,–,469 nM (active),93.5 nM (active),–,–,–,–,–,inactive,3720 nM (active)
CC(=O)SC[C@@H](C)C(=O)N1CCC[C@H]1C(=O)N[C@@H](Cc1ccccc1)C(=O)O,inactive,inactive,inactive,inactive,inactive,inactive,inactive,inactive,inactive,inactive,inactive,inactive,–,inactive,–,inactive,inactive,inactive
